Measurements from PubChem BioAssay (NCATS).
Unmarked numbers belong to inactive results. Results filed as inconclusive are left out. Entries that show only a call come without a potency. Active and inactive are the calls of the source. Unless noted, calls follow the shape of the dose curve; as a rule, active = well fitted curve in the direction sought with a large enough effect; inconclusive = small, poorly fitted or top-dose-only effect, or another doubt; inactive = no such curve, though single readings can be large; an effect the other way counts as inactive or inconclusive.

How the values were obtained:
[1] = biological target: 3',5'-cyclic-AMP phosphodiesterase 4B (Homo sapiens) (UniProt Q07343); assay: qHTS Assay for Inhibitors of PDE-IV (AID 607; active = well fitted activation curve with a large enough effect in the main read-out, with a control signal flat, not every such curve was filed as active)
Sequence of 3',5'-cyclic-AMP phosphodiesterase 4B (Homo sapiens) (Q07343 whole entry, looked up): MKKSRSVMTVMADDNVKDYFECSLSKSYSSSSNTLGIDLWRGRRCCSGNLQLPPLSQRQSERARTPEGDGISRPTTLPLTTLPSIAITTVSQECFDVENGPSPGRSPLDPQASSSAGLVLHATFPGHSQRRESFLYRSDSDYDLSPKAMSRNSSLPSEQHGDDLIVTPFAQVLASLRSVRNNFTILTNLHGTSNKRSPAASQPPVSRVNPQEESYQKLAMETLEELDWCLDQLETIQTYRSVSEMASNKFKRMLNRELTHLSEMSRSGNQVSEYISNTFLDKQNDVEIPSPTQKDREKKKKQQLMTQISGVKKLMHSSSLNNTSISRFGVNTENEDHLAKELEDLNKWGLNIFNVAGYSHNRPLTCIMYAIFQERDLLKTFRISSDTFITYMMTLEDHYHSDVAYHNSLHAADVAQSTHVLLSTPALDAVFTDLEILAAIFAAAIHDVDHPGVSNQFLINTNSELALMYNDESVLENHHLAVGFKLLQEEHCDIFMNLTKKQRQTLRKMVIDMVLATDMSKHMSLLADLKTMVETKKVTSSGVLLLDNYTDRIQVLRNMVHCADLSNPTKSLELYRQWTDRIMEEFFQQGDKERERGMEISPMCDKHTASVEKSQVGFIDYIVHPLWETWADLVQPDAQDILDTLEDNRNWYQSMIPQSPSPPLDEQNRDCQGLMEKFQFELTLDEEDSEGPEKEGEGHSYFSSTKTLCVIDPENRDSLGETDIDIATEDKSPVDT
In short: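 ACTOne HEK293 cells carry a modified cAMP-gated CNG channel and express endogenous PDE4; plated 1000 cells/well, compounds up to 22.9 uM final. Membrane-potential dye fluorescence (ex 535/em 590) was read; parental cells received 10 uM forskolin + 100 uM RO 20-1724.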

[2] = biological target: Guanine nucleotide-binding protein G(i) subunit alpha-1 (Homo sapiens) (UniProt P63096); assay: qHTS Assay for Inhibitors of RGS12 GoLoco Motif Activity (Green Fluorophore) (AID 879);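 also: negative values mean loss of peptide binding seen as reduced polarization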
Sequence of Guanine nucleotide-binding protein G(i) subunit alpha-1 (Homo sapiens) (P63096 whole entry, looked up): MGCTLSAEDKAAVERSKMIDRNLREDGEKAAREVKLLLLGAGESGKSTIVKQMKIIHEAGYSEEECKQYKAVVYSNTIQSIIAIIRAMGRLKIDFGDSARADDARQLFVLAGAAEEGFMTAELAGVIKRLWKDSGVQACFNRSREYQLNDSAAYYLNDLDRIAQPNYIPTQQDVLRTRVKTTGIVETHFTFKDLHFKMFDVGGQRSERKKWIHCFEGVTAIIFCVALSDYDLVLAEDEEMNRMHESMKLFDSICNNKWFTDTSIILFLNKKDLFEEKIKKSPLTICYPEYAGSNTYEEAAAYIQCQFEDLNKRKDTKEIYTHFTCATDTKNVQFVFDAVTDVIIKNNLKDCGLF
In short: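 A drop in FITC polarization marked displacement of the FITC-tagged RGS12 GoLoco peptide (10 nM) from Gαi1 (50 nM). Compounds were incubated 10 min at room temperature in Tris pH 7.5 buffer containing 150 mM NaCl, 0.1 mM GDP and 0.05% NP40; unlabeled peptide titration served as control.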

[3] = Cell Viability - Mesenchymal (AID 546); conditions: mesenchymal cells viability, qHTS; activity change, negative = cytotoxicity: at 91.7 µM (top of the series);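 also: cells exposed to compound for 40 hours before reading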; also: potency is read from the fitted curve at half-maximal effect
In short: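 CellTiter-Glo luminescence (intracellular ATP, 20 min room temperature) after 40 hr compound exposure at 37 °C of 1000 glomerulus-derived human kidney mesenchymal cells/well; AC50 values obtained by fitting qHTS concentration-response data to the Hill equation.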

[4] = Cellular Toxicity (caspase-3) HepG2 (AID 654); also: potency is read from the fitted curve at half-maximal effect;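 as to caspase-3 activation: cells exposed to compound for 16 hours before reading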
In short: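 Caspase 3/7 activation in HepG2 is measured as rising luminescence after a 16 hr treatment at 37 °C. Values are scaled between DMSO basal and 100 uM tamoxifen, and AC50 is fitted with the Hill equation.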

[5] = Cellular Toxicity (caspase-3) HUV-EC-C (AID 656)
In short: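 HUV-EC-C endothelial cells, 1000/well, were pre-incubated 5 hr at 37°C, then exposed to compounds for 16 hr at 37°C. Caspase-Glo 3/7 luminescence was read after 20 min at room temperature. AC50 came from Hill fits, normalized to DMSO and 100 uM tamoxifen.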

[6] = Cellular Toxicity (caspase-3) Mesangial (AID 660); conditions: Potency: caspase-3 activation;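 also: combined caspase 3 and 7 activity read by Caspase-Glo luminescence; cells exposed to compound for 16 h before the caspase read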; also: potency is read from the fitted curve at half-maximal effect
In short: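 Seed cells derived from normal human renal glomeruli, incubate 5 h, add compounds across concentrations and incubate 16 h at 37 °C. Caspase 3/7 activation is then quantified by luciferase light, with AC50 derived by Hill modeling.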

[7] = Cellular Toxicity (caspase-3) SK-N-SH (AID 661); also: potency is read from the fitted curve at half-maximal effect
In short: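 Cells were seeded and incubated 5 hr at 37 °C, dosed with compound over a concentration range for 16 hr, then given Caspase-Glo 3/7 reagent for 1 hr at room temperature before luminescence reading.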

[8] = Cellular Toxicity (caspase-3) H-4-II-E (AID 663); conditions: H-4-II-E rat hepatoma, scaled: DMSO 0%, 100 µM tamoxifen 100%; at 92.2 µM (top of the series);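 also: cells exposed to compound for 16 hr before readout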
In short: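 Caspase 3/7 activation measured by luminescent aminoluciferin substrate cleavage after 16 hr compound treatment of H-4-II-E cells in complete medium. Increase normalized between DMSO (basal) and 100 uM tamoxifen (100%); Hill-equation AC50 from concentration-response.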

[9] = Cellular Toxicity (caspase-3) Hek293 (AID 664); conditions: HEK293 caspase-3 activation, DMSO = 0%, 100 µM tamoxifen = 100%; at 92.2 µM (top of the series);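 also: cells exposed to compound for 16 h at 37 °C before readout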
In short: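 qHTS, HEK293 (human embryonic kidney), 16 h cpd exposure in complete medium. Caspase-3/7 activation = luminescence increase; normalized to DMSO/100 uM tamoxifen; Hill-fit AC50.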

[10] = Cellular Toxicity (caspase-3) N2a (AID 665); conditions: Potency: caspase-3 activation;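 also: compound exposure lasted 16 h at 37 °C before readout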; also: potency is read from the fitted curve at half-maximal effect
In short: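 Caspase-3/7 activation, measured as increased luminescence from aminoluciferin release, is quantified in mouse N2a cells exposed to compounds for 16 h. Values are normalized to DMSO and 10 uM staurosporine, with AC50 derived by Hill modelling.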

[11] = Cellular Toxicity (caspase-3) NIH 3T3 (AID 666);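 also: caspase signal read after 16 h compound exposure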; also: potency is read from the fitted curve at half-maximal effect
In short: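 Cells were plated at 1000 per well and incubated 5 hr at 37°C, then compound was added for 16 hr. Caspase-Glo 3/7 reagent followed for 20 min at room temperature before luminescence was read.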

[12] = Cellular Toxicity (caspase-3) Renal Proximal Tubule (AID 667); conditions: Potency: caspase-3 activation;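 also: cells exposed to compound for 16 hours at 37 °C before detection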; also: potency is read from the fitted curve at half-maximal effect
In short: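 Primary rat proximal tubule cells, 1000/well, 5 h plating at 37 °C, then compound 16 h at 37 °C. Caspase-Glo 3/7 reagent, 1 h RT, luminescence. Normalized to DMSO (basal) and 10 uM staurosporine (100%); Hill-fit AC50.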

[13] = Cellular Toxicity (caspase-3) SHSY5Y (AID 657)
In short: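 SH-SY5Y human neuroblastoma cells (1500/well) were treated with compounds for 16 h at 37 °C, then Caspase-Glo 3/7 luminescence was read after 1 h at room temperature. Data normalized to DMSO and 10 uM staurosporine; AC50 from Hill fits.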

[14] = Cellular Toxicity (caspase-3) BJ (AID 658)
In short: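 Caspase-Glo 3/7 luminescence, read 1 hr after reagent at room temperature, in normal BJ fibroblasts exposed 16 hours at 37 °C. AC50 values from Hill-equation concentration-response, scaled between DMSO basal and 10 uM staurosporine as 100%.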

[15] = biological target: Cytochrome P450 3A4 (Homo sapiens) (UniProt P08684); assay: qHTS Assay for Inhibitors and Substrates of Cytochrome P450 3A4 (AID 884); also: nearly all actives have a fitted effect of over 50% in size; also: potency is read from the fitted curve at half-maximal effect
Sequence of Cytochrome P450 3A4 (Homo sapiens) (P08684 whole entry, looked up): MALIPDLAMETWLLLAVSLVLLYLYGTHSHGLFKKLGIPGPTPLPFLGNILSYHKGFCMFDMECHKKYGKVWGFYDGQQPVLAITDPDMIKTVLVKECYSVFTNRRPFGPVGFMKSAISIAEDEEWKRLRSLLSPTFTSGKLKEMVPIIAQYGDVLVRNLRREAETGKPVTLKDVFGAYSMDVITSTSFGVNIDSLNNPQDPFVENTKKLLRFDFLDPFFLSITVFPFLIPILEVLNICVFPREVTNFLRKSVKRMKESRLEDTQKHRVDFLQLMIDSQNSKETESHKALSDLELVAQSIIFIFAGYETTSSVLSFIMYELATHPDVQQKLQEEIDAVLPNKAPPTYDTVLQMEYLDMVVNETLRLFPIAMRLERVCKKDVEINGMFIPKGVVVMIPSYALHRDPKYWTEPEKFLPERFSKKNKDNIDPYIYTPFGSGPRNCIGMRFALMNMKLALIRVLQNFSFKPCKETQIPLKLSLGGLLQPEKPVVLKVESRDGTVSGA
In short: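 Luminescent readout of luciferin produced by CYP3A4 (20 nM) dealkylation of Luciferin-PPXE, 25 uM (its KM). NADPH-driven reaction ran 60 min at RT after 10 min compound preincubation; data scaled to 57 uM ketoconazole as 100% inhibition.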

[16] = biological target: Cytochrome P450 3A4 (Homo sapiens) (UniProt P08684); assay: qHTS Assay for Activators of Cytochrome P450 3A4 (AID 885); also: nearly all actives have a fitted effect of over 65% in size
In short: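 CYP3A4 activity: Luciferin-PPXE O-dealkylation, 25uM substrate, 200mM KPO4, RT throughout. Read-out is luciferase luminescence; higher values reflect activation.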

[17] = Cellular Toxicity (caspase-3) Jurkat (AID 655);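 also: cells exposed to compound for 16 h at 37 °C before reading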; also: potency is read from the fitted curve at half-maximal effect
In short: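 Jurkat cells (5000/well) in complete medium were treated with compounds for 16 hr at 37 °C, then Caspase-Glo 3/7 luminescence was read after 20 min at room temperature. Data normalized to DMSO (basal) and 100 uM tamoxifen (100%); AC50 from Hill fit.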

[18] = biological target: Cytochrome P450 2C9 (Homo sapiens) (UniProt P11712); assay: qHTS Assay for Inhibitors and Substrates of Cytochrome P450 2C9 (AID 883); also: nearly all actives have a fitted effect of over 60% in size
Sequence of Cytochrome P450 2C9 (Homo sapiens) (P11712 whole entry, looked up): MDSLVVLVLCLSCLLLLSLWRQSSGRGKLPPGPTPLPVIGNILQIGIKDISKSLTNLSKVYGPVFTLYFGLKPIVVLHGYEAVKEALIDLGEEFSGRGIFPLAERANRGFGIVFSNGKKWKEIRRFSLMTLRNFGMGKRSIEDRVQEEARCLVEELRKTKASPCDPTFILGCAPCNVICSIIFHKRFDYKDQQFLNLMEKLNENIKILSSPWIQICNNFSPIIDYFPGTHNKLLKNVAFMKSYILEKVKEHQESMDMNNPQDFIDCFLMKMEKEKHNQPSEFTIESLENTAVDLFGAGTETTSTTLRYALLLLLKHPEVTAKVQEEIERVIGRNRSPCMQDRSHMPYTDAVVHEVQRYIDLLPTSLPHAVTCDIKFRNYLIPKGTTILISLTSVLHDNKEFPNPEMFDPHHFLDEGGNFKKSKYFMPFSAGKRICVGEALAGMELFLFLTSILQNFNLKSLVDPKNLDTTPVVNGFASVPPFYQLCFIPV
In short: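 Turnover of Luciferin-H (100uM, KM) by 10nM human CYP2C9 was measured over 60 min at 37C with NADPH regeneration; inhibitors and some substrates reduce luminescence. Data normalized to sulphaphenazole 57uM.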

[19] = biological target: Cytochrome P450 2D6 (Homo sapiens) (UniProt P10635); assay: qHTS Assay for Inhibitors and Substrates of Cytochrome P450 2D6 (AID 891);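 also: luciferin methyl ether substrate demethylated by CYP2D6 with NADPH regeneration; nearly all actives have a fitted effect of over 60% in size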
Sequence of Cytochrome P450 2D6 (Homo sapiens) (P10635 whole entry, looked up): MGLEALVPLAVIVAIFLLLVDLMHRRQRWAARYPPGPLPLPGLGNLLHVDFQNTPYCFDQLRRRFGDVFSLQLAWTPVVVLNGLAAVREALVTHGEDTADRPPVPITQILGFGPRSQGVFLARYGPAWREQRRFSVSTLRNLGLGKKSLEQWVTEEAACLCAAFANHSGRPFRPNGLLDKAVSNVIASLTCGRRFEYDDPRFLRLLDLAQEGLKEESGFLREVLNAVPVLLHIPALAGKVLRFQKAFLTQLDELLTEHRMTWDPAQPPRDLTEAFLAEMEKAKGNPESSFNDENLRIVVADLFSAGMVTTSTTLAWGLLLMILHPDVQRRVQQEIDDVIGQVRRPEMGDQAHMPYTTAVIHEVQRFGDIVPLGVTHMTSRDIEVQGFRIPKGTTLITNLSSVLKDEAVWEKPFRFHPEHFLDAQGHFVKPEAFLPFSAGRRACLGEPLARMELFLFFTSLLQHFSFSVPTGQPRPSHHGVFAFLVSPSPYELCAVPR
In short: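 Luminescent read-out of luciferin formed by 5 nM human CYP2D6 demethylating 30 uM Luciferin-ME EGE (Km level) over 60 min at room temperature after NADPH regeneration addition. Data normalized to full inhibition by 1.43 uM quinidine.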

Row | SMILES | outcome [1] | outcome [2] | Potency [3] | Potency [4] | outcome [5] | Potency [6] | Potency [7] | caspase-3 activation [8] | caspase-3 activation [9] | Potency [10] | Potency [11] | Potency [12] | outcome [13] | outcome [14] | Potency [15] | Potency [16] | Potency [17] | Potency [18] | Potency [19]
1 | O=Nc1ccc2oc(=O)ccc2c1 | inactive | inactive | – | – | – | – | – | – | – | – | – | – | – | – | – | – | – | – | –
2 | CN(C)c1ccc(C(=C2C=CC(=[N+](C)C)C=C2)c2ccccc2)cc1 | inactive | – | 316 nM (active) | 631 nM (active) | inactive | 1260 nM (active) | 1000 nM (active) | -4.63% (active) | -9.3% (active) | 79.4 nM (active) | 1000 nM (active) | 794 nM (active) | – | – | – | – | – | – | –
3 | COc1cc(/C=C/C(=O)CC(=O)/C=C/c2ccc(O)c(OC)c2)ccc1O | – | – | inactive | inactive | inactive | – | inactive | 1.39% | 27.4% | – | – | – | inactive | inactive | 12600 nM (active) | inactive | – | – | –
4 | NO | inactive | inactive | – | – | – | – | – | – | – | – | – | – | – | – | – | – | – | – | –
5 | Nc1ccc([N+](=O)[O-])cc1O | – | – | inactive | inactive | inactive | inactive | inactive | 2.85% | -2.49% | inactive | inactive | inactive | inactive | inactive | inactive | – | inactive | – | –
6 | CC1(C)S[C@@H]2[C@H](NC(=O)[C@H](N)c3ccccc3)C(=O)N2[C@H]1C(=O)O | – | – | inactive | inactive | inactive | inactive | inactive | 0.54% | -0.638% | inactive | inactive | inactive | inactive | inactive | – | – | inactive | – | –
7 | S=c1[nH]c2ccccc2s1 | – | – | inactive | inactive | inactive | inactive | inactive | 0.172% | 1.33% | inactive | inactive | inactive | inactive | inactive | – | – | inactive | – | –
8 | CC1(C)CCC=[N+]1[O-] | inactive | inactive | – | – | – | – | – | – | – | – | – | – | – | – | – | – | – | – | –
9 | c1ccc(-c2ccccn2)nc1 | inactive | inactive | – | – | – | – | – | – | – | – | – | – | – | – | – | – | – | – | –
10 | O=C1CN(/N=C/c2ccc([N+](=O)[O-])o2)C(=O)N1 | – | – | inactive | inactive | inactive | inactive | inactive | -0.519% | -0.37% | inactive | inactive | inactive | inactive | inactive | – | – | inactive | – | –
11 | Oc1ccccc1O | inactive | inactive | inactive | inactive | inactive | inactive | inactive | – | 7.91% | inactive | – | inactive | – | inactive | – | – | inactive | inactive | inactive
12 | c1cnc2c(c1)ccc1cccnc12 | inactive | inactive | inactive | inactive | inactive | inactive | inactive | – | -4.62% | inactive | inactive | inactive | inactive | inactive | inactive | – | 6310 nM (active) | inactive | inactive
13 | CN1CCC[C@H]1c1cccnc1 | – | – | inactive | inactive | inactive | inactive | inactive | -0.172% | 1.08% | inactive | inactive | inactive | inactive | inactive | – | – | inactive | – | –
14 | O=C(O)/C=C\C(=O)O | – | – | inactive | inactive | inactive | inactive | inactive | 0.648% | -1.35% | inactive | inactive | inactive | inactive | inactive | inactive | – | inactive | – | –
15 | CN(C)CCC(c1ccc(Cl)cc1)c1ccccn1 (stereo unspecified) | – | – | inactive | inactive | inactive | inactive | inactive | 1.63% | 1.34% | inactive | inactive | inactive | inactive | inactive | inactive | – | inactive | – | –
16 | COc1cc(CNC(=O)CCCC/C=C/C(C)C)ccc1O | – | – | inactive | inactive | inactive | inactive | inactive | 1.09% | 0.218% | inactive | inactive | inactive | inactive | inactive | 2510 nM (active) | inactive | inactive | – | –
17 | NC(=O)C(=O)O | inactive | inactive | – | – | – | – | – | – | – | – | – | – | – | – | – | – | – | – | –
18 | Nc1ccc(O)c([N+](=O)[O-])c1 | – | – | inactive | inactive | inactive | inactive | inactive | 4.05% | 0.408% | inactive | inactive | inactive | inactive | inactive | inactive | – | inactive | – | –
19 | Cc1c(N)c(=O)n(-c2ccccc2)n1C | inactive | – | – | – | – | – | – | – | – | – | – | – | – | – | – | – | – | – | –
